# Source: PubChem (several laboratories)
# CSC inhib = cancer stem cell viability inhibitors, primary screen, luminescence; cancer stem cell-like cells viability; inhibition, % at 7.5 µM; actives 1.1% (n = 300,000); in the data active means inhibition above about 75%; inconclusive means no clear call, values can overlap the other calls; tested in HMLE shEcad cells
# Beta apoptosis = inhibitors of cytokine-induced beta cell apoptosis, primary screen, luminescence; AID 435005, 2010; protection from apoptosis, % (test concentration not listed); INS-1E cytokine-induced death, ATP luminescence, 48 h; percent of positive-control rescue, neutral wells zero; actives 0.8% (n = 300,000);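 active means Every replicate reaches about 75%, or at least half do and their mean reaches it too, limit read from the data; inconclusive means At least half of replicates reach the limit but their mean does not; inactive means Under half of replicates reach the limit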;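 further: 0% = cytokine-treated negative control wells and 100% = positive control rescue; higher means more ATP so stronger rescue from cytokine killing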
# PP5 inh = PP5 phosphatase inhibitors, primary screen, biochemical, fluorescence; AID 1987, 2009; inhibition, % at 6.7 µM; purified PP5c, OMFP substrate fluorescence; actives 0.18% (n = 320,000); Serine/threonine-protein phosphatase 5 (Homo sapiens), P53041;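 active means inhibition above the campaign's mean inhibition across all tested compounds plus 3 SD, cut at about 9.5% in these data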;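 further: 0% = DMSO only and 100% = 100 µM cantharidin control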
# Target sequence (P53041 whole entry, looked up): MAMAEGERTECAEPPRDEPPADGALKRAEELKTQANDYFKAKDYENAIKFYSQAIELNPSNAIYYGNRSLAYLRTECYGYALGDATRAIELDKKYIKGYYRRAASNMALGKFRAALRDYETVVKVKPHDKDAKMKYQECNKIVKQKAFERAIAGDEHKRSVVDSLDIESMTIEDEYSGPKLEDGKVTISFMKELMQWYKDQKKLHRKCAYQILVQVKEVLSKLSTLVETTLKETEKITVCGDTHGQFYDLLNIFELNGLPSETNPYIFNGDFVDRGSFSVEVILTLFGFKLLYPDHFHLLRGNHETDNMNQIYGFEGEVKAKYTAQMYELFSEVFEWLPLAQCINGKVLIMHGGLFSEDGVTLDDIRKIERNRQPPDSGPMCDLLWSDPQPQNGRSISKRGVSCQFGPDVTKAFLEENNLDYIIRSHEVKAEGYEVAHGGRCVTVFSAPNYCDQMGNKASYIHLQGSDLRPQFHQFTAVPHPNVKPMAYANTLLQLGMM
# SKKanGAS inh = S. pyogenes SKKanGAS growth inhibitors in kanamycin, primary screen, streptokinase expression inhibitor project, SKKanGAS strain, BacTiter-Glo luminescence. 6 h. inhibition, % at 7.5 µM. actives 1.3% (n = 300,000). AID 1662, 2009;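 active means mean replicate score, as percent of positive control median, at least 50; inconclusive means mean below 50 but one replicate at or above 50; inactive means mean and every replicate below 50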;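 further: strain carries kanamycin resistance gene driven by streptokinase promoter and grows in 40 µg/ml kanamycin; loss of luminescence reflects streptokinase promoter inhibition or plain growth inhibition; 0% = median of DMSO wells and 100% = positive control at its reference dose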
# PP1 inh = PP1-alpha phosphatase inhibitors, primary screen, counter-screen for PP5 inhibitor project, biochemical, fluorescence, OMFP substrate, single point | purified PP1alpha | inhibition, % at 6.7 µM | actives 0.9% (n = 320,000) | AID 2235, 2010;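 active means inhibition above the mean inhibition of all tested compounds plus 3 SD, computed separately for each screening campaign, cut at about 15% in these data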
# PP1 confirm = PP1 phosphatase inhibitors, confirmation, biochemical, fluorescence, OMFP substrate, triplicate | shares compounds with PP1 inh | purified PP1alpha | inhibition, % at 6.7 µM | actives 52% (n = 1,900);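 active means mean PP1 inhibition above a set limit taken from the earlier primary screen, cut at about 15% in these data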
# PP5 counter = PP5 phosphatase inhibition by PP1 hits, confirmation, counter-screen for PP1 inhibitor project, biochemical, fluorescence, triplicate; purified PP5c, OMFP fluorescence; AID 2360, 2010; actives 4% (n = 1,900); shares compounds with PP1 inh; inhibition, % at 6.7 µM;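 active means mean PP5 inhibition over triplicate wells above about 9.5% taken from the earlier PP1 screen, limit read from the data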
# Numbers without * were called inactive; ? = inconclusive; nt = not tested or not shown. Most compounds without a hit are left out; they make up all but 3.1% or so of the library.
SMILES,CSC inhib,Beta apoptosis,PP5 inh,SKKanGAS inh,PP1 inh,PP1 confirm,PP5 counter
O=C(CN1C(=O)/C(=C2\SC(=S)N(CCS(=O)(=O)O)C2=O)c2ccccc21)Nc1cccc(Br)c1,-4,-4,2,2,37*,39*,-2
O=C1C=CC(=O)N1c1ccc(O)cc1,20,-12,-2,-14,1,nt,nt
NC(=O)CC(NC(=O)c1ccc(Br)cc1)c1ccc(N2CCN(c3ccc(F)cc3)CC2)c([N+](=O)[O-])c1 (stereo not given),35,-13,-3,14,21*,14,0
COc1ccc(NC(=O)NC2CCCc3ccccc32)cc1OC (stereo not given),1,5,-2,3,0,nt,nt
CCC1(c2ccccc2)NC(=O)N(CC(=O)Nc2cc(S(=O)(=O)N3CCCCC3)ccc2OC(C)C)C1=O (stereo not given),6,9,0,6,18*,2,4
Cc1ccc(C(=O)O/N=C/c2c(N3CCOCC3)n(C)c3ccccc23)cc1,-7,99*,3,12,21*,-1,1
Cc1cc(NS(=O)(=O)c2ccc(NC(=O)c3ccccc3C)cc2)no1,-3,-3,1,6,6,nt,nt
COc1ccc(S(=O)(=O)N2CCN(c3nc(-c4cccnc4)nc4ccccc34)CC2)cc1,nt,-1,2,nt,21*,17*,-1
O=C(Nc1nc(-c2ccccn2)cs1)c1ccc2c(c1)OCCO2,26,5,4,83*,39*,43*,-3
O=C(CSc1nc2ccc(Nc3nc(N4CCCC4)nc(N4CCCC4)n3)cc2s1)NCc1ccco1,20,nt,0,25,19*,5,2
CC1(C)CC(=O)C=C(c2cccc3c2sc2ccccc23)C1,19,-4,-3,nt,1,nt,nt
Cc1ccc(/C=C/c2ccc3cccc(O)c3n2)s1,40,9,3,76*,20*,16*,2
Cc1ccccc1NC(=S)N1CCN(Cc2ccc3c(c2)OCO3)CC1,-16,-7,3,-3,2,nt,nt
Cc1cccc(NC(=O)CN2C(=O)N/C(=C/c3ccc(C)s3)C2=O)c1,-8,-1,1,4,21*,6,-6
CC(=O)Oc1ccc(C(=O)Nc2cccnc2)cc1,-5,-3,0,0,-2,nt,nt
COc1ccc(C)cc1NC(=O)CCS(=O)(=O)c1ccc2c(c1)oc(=O)n2C,-5,-1,3,-4,2,nt,nt
Cc1cccnc1Sc1c([N+](=O)[O-])ncn1C,-18,-2,2,5,4,nt,nt
CC(=O)NCCC(=O)NCc1ccc(F)cc1,11,-7,-1,-3,19*,-6,-7
O=[N+]([O-])c1ccccc1S(=O)(=O)NCc1ccco1,-6,nt,0,7,-3,nt,nt
O=C(Sc1ccc(Cl)cc1)c1cccc(Cn2cc(C(F)(F)F)ccc2=O)c1,11,-18,-1,9,-3,nt,nt
CC(C)(C)C(=O)Nc1scc(-c2ccc(-c3ccccc3)cc2)c1C(=O)O,48,4,-6,26,18*,8,1
O=C(NNC(=S)Nc1ccccc1)c1ccc(O)cc1,-4,1,1,-5,0,nt,nt
Cc1cc2c(s1)c1cnn(CC(=O)NCCc3ccccc3)c(=O)c1n2C,-5,-7,1,1,20*,11,-2
O=C(O)C1Nc2c(Cl)cc(Cl)cc2C2C=CCC12 (stereo not given),-38,4,0,11,24*,4,-2
CN1CCN(c2nc(Nc3cccc(C(F)(F)F)c3)nc(N3CCOCC3)n2)CC1,23,9,3,-1,-2,nt,nt
SMILES,CSC inhib,Beta apoptosis,PP5 inh,SKKanGAS inh,PP1 inh,PP1 confirm,PP5 counter
CCN(CC)S(=O)(=O)c1cccc(N=NC2=C(O)CCCC2=O)c1,3,-5,-2,10,57*,0,-4
Cc1ccsc1CN(C(=O)c1ccc([N+](=O)[O-])cc1)C1CCS(=O)(=O)C1 (stereo not given),-9,6,-2,-4,-3,nt,nt
CCOC(=O)c1nc(C)sc1-c1ccnn1S(=O)(=O)c1ccc(C)cc1,nt,nt,2,-12,-1,nt,nt
COc1ccc(Cc2nnc(NC(=O)c3ccc(OC(C)=O)cc3)s2)cc1OC,10,-3,1,4,-1,nt,nt
Cc1ccc(C(=O)COC(=O)COc2ccccc2[N+](=O)[O-])s1,-13,-5,-2,nt,-5,nt,nt
Cc1cccc(N2C(=O)C(O)=C(C(=O)c3cccs3)C2c2ccc(C(C)C)cc2)n1 (stereo not given),-1,-4,-1,45,23*,19*,-3
COC(=O)C(=Cc1ccccc1[N+](=O)[O-])C(=O)OC,52,1,-1,-2,3,nt,nt
COc1ccc(NC(=O)NNC(=O)COc2ccc3ccccc3c2)cc1OC,-22,-5,1,0,-1,nt,nt
COc1ccc(NC(=O)c2nc[nH]c2C(=O)N[C@@H](C)C(=O)OC(C)(C)C)cc1,nt,2,4,1,0,nt,nt
CCc1ccc(NC(=O)CCN2C(=O)c3cccnc3C2=O)cc1,-8,0,-1,23,1,nt,nt
CCOc1cc(C2C(C(=O)c3ccco3)=C(O)C(=O)N2CCc2ccccc2)ccc1O (stereo not given),5,-6,1,5,20*,22*,-1
Cc1ccccc1CC(=O)Nc1ccc(C(=O)N2CCCC2)cc1,0,0,2,-12,3,nt,nt
COc1ccc(NC(=O)c2cc(-c3ccncc3)nc3ccc(Br)cc23)cc1OC,14,24,1,7,18*,24*,0
CC(CN1CCOCC1)OC(=O)c1ccccc1Cl (stereo not given),-3,0,3,10,-1,nt,nt
Cc1ccc(S(=O)(=O)N2CCCC2C(=O)NCc2ccncc2)cc1 (stereo not given),-4,-5,1,5,-6,nt,nt
Cc1ccc(NC(=O)C2C3CCC(O3)C2C(=O)O)c(Br)c1 (stereo not given),0,7,73*,5,67*,20*,28*
CCCCNC(=O)C(c1ccc(OCC(=O)OC)c(C(=O)OC)c1)N(CCOC)C(=O)CCCCCN1C(=O)NC(c2ccc(-c3ccccc3)cc2)C(C(=O)OCc2ccccc2)=C1C (stereo not given),125*,-2,5,25,35*,35*,4
